Here are results for 36 molecules from PubChem BioAssay (NCI).

The panel holds about 83,000 compounds, 20% with a hit somewhere; the sample as a whole holds those more often.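 Treatment: one concentration, 48 hours, 96-well format. Scoring: percent growth, with anything below 10 considered active.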 The source made the active and inactive calls.

One assay concerns OVCAR-3 ovarian. Kind of assay: NCI-60 one-dose screen, 48 h (100 = growth as untreated, 0 = no growth, -100 = all killed). As to conditions: 10 µM unless noted.
Turning to `CN(Cc1ccccc1)c1nc(Cl)c(C2CC(c3ccc(Cl)cc3)=NN2c2cc(Cl)cc(Cl)c2)s1` (stereo unspecified), the growth is 109% (inactive).
On the same count and under the same terms, the same measure for `COC(=O)c1c(C)nc(C)c2c1C(=O)C(Br)=C(NCCCCO)C2=O`: 1.87% (active); for `COc1cc(/C=C/c2cc(/C=C/c3ccc(O)c(OC)c3)n(C(=O)Nc3ccc(C)cc3C)n2)ccc1O`: -37.3% (active); for `Cc1cc2nc(C(Cl)Cl)nc(-c3ccccc3)n2n1`: 36.9% (inactive).
Consider `CN1C(=O)N(C)C2C1NN=c1s/c(=C\c3ccccc3F)c(=O)n12` (stereo unspecified), for which the growth is -3.72% (active).

A further assay concerns HS 578T breast. The description is as above. As to conditions: 10 µM unless noted.
Regarding `O=C(O)c1nn(-c2ccc(Cl)cc2)nc1N1CCCC1`, the growth was 97% (inactive).
Take `O=C(Nc1ccc(Oc2cccc(F)c2)c(Cl)c1)c1cnccn1`: the growth was 27.8% (inactive).
The same measure, in the same setting: the value for `CC(=O)[C@H]1CC[C@]2(C)[C@@H]1CC[C@@H]1[C@@]3(C)C/C(=C/c4cccnc4)C(=O)C(C)(C)[C@@H]3CC[C@]12C` was 94.2% (inactive); that for `C=C(C)Cn1c(SCC(=O)c2cccs2)nc2sc3c(c2c1=O)CCCC3` was 65.3% (inactive); that for `Cc1ccc(C(=O)Nc2ccc(CN3CCN(C)CC3)c(C(F)(F)F)c2)cc1C#Cc1cnc(N)c2ccccc12` was -28.1% (active).
For the molecule `COc1cc(C2CC(c3cccc(Nc4ccncc4)c3)=Nc3c(N)ncnc3N2)cc(OC)c1OC` (stereo unspecified), the growth is 95% (inactive).
On the same count and under the same terms, the same measure for `CO[C@]12C=C/C(=C(/C(=O)OCc3cccnc3)C(=O)CCCCCCCC[C@]3(OC)C=C/C(=C(/C(=O)OCc4cccnc4)C(=O)CCCCCCCC1)O3)O2`: 30.6% (inactive).
For `CN1CCN(Cc2ccc(NC(=O)c3cncc(C#Cc4cnc(N)c5ccc(C#N)cc45)c3)cc2C(F)(F)F)CC1`, the growth was -32.1% (active).
Same read-out and setting: the same measure for `CCOC(=O)C1=C(c2ccccc2)N=C2SC=C(c3cccc([N+](=O)[O-])c3)N2C1c1ccc(O)cc1` (stereo unspecified): 102% (inactive).
Still for that read-out and setting: the value for `CCn1c2ccccc2c2cc(C(O)c3cccc4ncccc34)ccc21` (stereo unspecified) was 21.3% (inactive); that for `Cc1c(Cl)cccc1NC(=O)c1sc2nc3c(cc2c1N)CCCC3` was 40.3% (inactive).
On the same count and under the same terms, the value for `O=C(/C=C/c1ccco1)Nc1ncc(Cc2ccc(F)cc2)s1` was 11.3% (inactive).
In the case of `COc1nc2ccccc2cc1/C=[N+](\[O-])c1ccccc1`, the growth was 81.5% (inactive).
Still for that read-out and setting: the same measure for `COc1ccc(-c2ccc(-c3ccc(C(=N)N)o3)o2)cc1`: 56.2% (inactive); for `C=C(C[n+]1ccccc1)[C@@H]1CC[C@]2(C(=O)OC)CC[C@]3(C)[C@H](CC[C@@H]4[C@@]5(C)CCC(=O)C(C)(C)[C@@H]5CC[C@]43C)[C@@H]12`: 87.9% (inactive).
As for `COc1cccc(C(=O)Nc2cccc(NC(=O)c3ccccn3)c2)c1`, the growth was 116% (inactive).
Same read-out and setting: the same measure for `N#CC1=C(N)Oc2c(ccc3cccnc23)C1c1ccccc1` (stereo unspecified): 35.6% (inactive); for `COc1ccc(C2=NN(C=O)C(c3ccc(Oc4nc5c(c(=O)n(C)c(=O)n5C)n4C)c(OC)c3)C2)cc1` (stereo unspecified): 89.6% (inactive); for `CCCS(=O)(=O)Nc1cccc(Nc2ncnc3cc(NC(=O)CCl)ccc23)c1Cl`: 10.5% (inactive).
Turning to `C=C(C)[C@@H]1CC[C@]2(C(=O)NC(C)=O)CC[C@]3(C)[C@H](CC[C@@H]4[C@@]5(C)CCCNC(C)(C)[C@@H]5CC[C@]43C)[C@@H]12`, the growth is 52.3% (inactive).
The same measure, in the same setting: the same measure for `COc1cccc(CNc2nnc(C)c(C)n2)c1O`: 108% (inactive); for `O=C(/C=C/c1ccc(Cl)cc1)c1ccc(-n2cc(CN3CCN(c4cc5c(cc4F)c(=O)c(C(=O)O)cn5C4CC4)CC3)nn2)cc1`: 65.3% (inactive).
For the molecule `COc1cccc2cc(N(C)c3nc(C)nc4c3CCC4)ccc12`, the growth was 17.9% (inactive).
On the same count and under the same terms, the same measure for `O=C(O)CCCN1C(=O)CSC1=S`: 98.9% (inactive).
As for `C=C1C(=O)O[C@H]2[C@H]1CC/C(CNC(=O)/C=C/c1cc(OC)c(OC)c(OC)c1)=C\CC[C@@]1(C)O[C@@H]21`, the growth was 24.2% (inactive).
Still for that read-out and setting: the same measure for `Cc1nc2ccccc2c(/C=C/c2ccc(Br)cc2)c1C(=O)/C=C/c1ccccc1`: 25.9% (inactive).
As to `CC(=O)O[C@H]1C[C@@]2(C)[C@@H](C[C@@H](O)[C@H]3[C@@]4(C)CC[C@H](N5CCCC5)[C@@H](C)[C@@H]4CC[C@@]32C)/C1=C(\CCC=C(C)C)C(=O)O`, the growth is 95.3% (inactive).
Still for that read-out and setting: the value for `O=C(O)c1cc2ccccc2s1` was 99.3% (inactive); that for `CC(=O)OCCOc1cc(Cl)c(Cl)cc1Cl` was 103% (inactive).
`CCN1CCN(c2nc(NNC(=O)c3ccc(OC)cc3)nc(N3CCN(C(c4ccccc4)c4ccccc4)CC3)n2)CC1`: the growth is 46.2% (inactive).
On the same count and under the same terms, the same measure for `Cc1cc(=O)oc2cc(Oc3nc(-c4ccccc4)cn4c(-c5ccccc5)cnc34)ccc12`: 58.6% (inactive).
Still for that read-out and setting: the same measure for `CN(Cc1ccccc1)c1nc(Cl)c(C2CC(c3ccc(Cl)cc3)=NN2c2cc(Cl)cc(Cl)c2)s1` (stereo unspecified): 116% (inactive).
With `COC(=O)c1c(C)nc(C)c2c1C(=O)C(Br)=C(NCCCCO)C2=O`, the growth is 87.7% (inactive).
On the same count and under the same terms, the value for `COc1cc(/C=C/c2cc(/C=C/c3ccc(O)c(OC)c3)n(C(=O)Nc3ccc(C)cc3C)n2)ccc1O` was -15% (active); that for `Cc1cc2nc(C(Cl)Cl)nc(-c3ccccc3)n2n1` was 52.6% (inactive); that for `CN1C(=O)N(C)C2C1NN=c1s/c(=C\c3ccccc3F)c(=O)n12` (stereo unspecified) was 7.57% (active).
